Drawing on PubChem BioAssay (NCATS), this text covers Potency for 38 compounds.

Molecules are shown by their SMILES. Inconclusive results are not listed. Where a call stands in place of a potency, no number is given. The source made the active and inactive calls. Calls come from the whole dose curve; as a rule, active = well fitted inhibition curve with a large enough effect; inconclusive = small, poorly fitted or top-dose-only effect; inactive = flat fitted curve, though single readings scatter.

In this assay the test system is Zika virus NS2B-NS3 protease. In words: Primary screen GU AMC qHTS for Zika virus inhibitors (AID 1347154). Note: nearly all actives have a fitted effect of over 70% in size. As to conditions: Zika NS2B-NS3 unlinked protease, AMC fluorogenic substrate; series mostly up to 54.1 µM. The essentials: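 Fluorogenic AMC-substrate cleavage by noncovalent NS2B-NS3 protease complex (25 nM, pH 8.0 Tris buffer with Tween 20) followed for 15 minutes at room temperature (~20% conversion). Percent inhibition from ex340/em450 signal change, fitted by 4-parameter Hill equation.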
A general note: qHTS replaces the single test concentration by a dilution series.
In the case of `O=C(Nc1nc2cccc(-c3ccc(CN4CCS(=O)(=O)CC4)cc3)n2n1)C1CC1`, the Potency result is “inactive”.
In the case of `CC(=O)c1c(C)c2cnc(Nc3ccc(N4CCNCC4)cn3)nc2n(C2CCCC2)c1=O`, the Potency entry was “inactive”.
To `COc1cc(-c2nn(C3CCC(N4CCN(C(C)=O)CC4)CC3)c3ncnc(N)c23)ccc1NC(=O)c1cc2ccccc2n1C` (stereo not drawn) belongs “inactive”; to `CN1CCN(c2ccc3nc(-c4c(N)c5c(F)cccc5[nH]c4=O)[nH]c3c2)CC1`, “inactive”; to `Clc1cccc(-n2nnnc2NCc2ccccc2Oc2ccccn2)c1Cl`, “inactive”.
In the case of `O=c1[nH]c(=O)n(C2CCCO2)cc1F` (stereo not drawn) it was “inactive”; in that of `O=C(NCCS(=O)(=O)c1ccc(C(F)(F)F)cn1)c1ccc(Cl)cc1`, “inactive”; in that of `CC(C)Nc1cc(C(F)(F)F)cc2nc(NC(=O)c3cccnc3)nn12`, “inactive”.
Regarding `CCN(CC)CCNC(=O)c1ccc2nc(-c3ccccc3)c(-c3ccc(CN4CCC(n5c(=O)[nH]c6ccccc65)CC4)cc3)nc2c1`, the Potency entry was “inactive”.
To `C1=CCOCc2cc(ccc2OCCN2CCCC2)Nc2nccc(n2)-c2cccc(c2)OCC1` belongs “inactive”; to `C[C@]12CC[C@H](O)CC1=CCC1C2CC[C@]2(C)C(n3cnc4ccccc43)=CCC12` (stereo partly drawn), “inactive”; to `CC1COC2(CCN(c3nc(=O)c4cc(C(F)(F)F)cc([N+](=O)[O-])c4s3)CC2)O1` (stereo not drawn), “inactive”.
To `COc1ccc(C(=O)CC2(O)C(=O)Nc3c(Cl)ccc(Cl)c32)cc1` (stereo not drawn) belongs “inactive”; to `Cc1cc(Nc2cc(CN3CCOCC3)c3nc(C)c(Cc4ccc(Cl)cc4F)n3n2)n[nH]1`, “inactive”.
For the compound `CC[C@H](CO)Nc1nc(NCc2ccccc2)c2ncn(C(C)C)c2n1`, the Potency result is “inactive”.
To `COc1cc2c(Oc3ccc4[nH]c(C)cc4c3F)ncnc2cc1OCCCN1CCCC1` belongs “inactive”; to `CNc1nccc(-c2cccnc2Oc2cc(C(=O)Nc3cccc(C(F)(F)F)c3)ccc2C)n1`, “inactive”; to `CN(C)c1nc(Cc2ccc(NC(=O)c3ccc4ccccc4c3)cc2)nc(Cl)c1CC(=O)O`, “inactive”.
Regarding `O=C1CCC[C@@H]2[C@H]3CCC[N+]4([O-])CCC[C@@H](CN12)[C@@H]34` (stereo partly drawn), the Potency entry was “inactive”.
To `C[C@H]1C[C@@H]2[C@@H]([C@@H](O)C[C@@]3(C)[C@H]2CC[C@]3(O)C(=O)CO)[C@@]2(C)C=CC(=O)C=C12` belongs “inactive”; to `CNC(=O)c1cc(Oc2ccc(NC(=O)Nc3cc(C(C)(C)C)nn3-c3ccc4ncccc4c3)c(F)c2)ccn1`, “inactive”.
Consider `CNC(=O)c1ccc(-c2cnc3ncc(Cc4ccc5ncccc5c4)n3n2)cc1F`, for which the Potency entry is “inactive”.
On to `NC1(Cc2ccc(Cl)cc2)CCN(c2ncnc3[nH]ccc23)CC1`, for which the Potency entry was “inactive”.
In the case of `COC(=O)C1=C(C)NC(C)=C(C(=O)OCCN2CCN(C(c3ccccc3)c3ccccc3)CC2)C1c1cccc([N+](=O)[O-])c1` (stereo not drawn) it was “inactive”.
As for `CC(C)c1noc(N2CCC(COc3ccc(-c4ccc(S(C)(=O)=O)cc4)nc3)CC2)n1`, the Potency result is “inactive”.
To `O=C(CCCCCCNC(=O)c1cnc(N(c2ccccc2)c2ccccc2)nc1)NO` belongs “inactive”; to `Fc1cc(-c2cccc3ncc(-c4cnn(C5CCNCC5)c4)nc23)cc(F)c1CN1CCOCC1`, “inactive”.
In the case of `CC(=O)SC[C@@H](C)C(=O)N1CCC[C@H]1C(=O)N[C@@H](Cc1ccccc1)C(=O)O`, the Potency entry is “inactive”.
In the case of `CCCNC(=O)Nc1ccc(Oc2ncnc3cc(OC)c(OC)cc23)cc1Cl` it was “inactive”; in that of `O=C(c1ccc(Nc2nccc(-c3cc4ccccc4s3)n2)cc1)N1CCC(N2CCCC2)CC1`, “inactive”; in that of `c1nc2nc(Nc3ccc(N4CCOCC4)cc3)nc(NC3CCCCC3)c2[nH]1`, “inactive”.
As for `O=C(NCCCNc1nc(Nc2cccc(NC(=O)N3CCCC3)c2)ncc1I)c1cccs1`, the Potency entry is “inactive”.
Regarding `C[C@@H]1COC(Nc2ccc3ncnc(Nc4ccc(OCc5nccs5)c(Cl)c4)c3c2)=N1`, the Potency entry is “inactive”.
On to `Cc1cc(Nc2cc(N3CCN(C)CC3)nc(C=Cc3ccccc3)n2)n[nH]1`, for which the Potency result was “inactive”.
Regarding `CC(O)C1C(=O)N2C(C(=O)O)=C(SC3CNC(C(=O)N(C)C)C3)C(C)C12` (stereo not drawn), the Potency entry is “inactive”.
Consider `CC1(C)CC(=O)c2c(C(F)(F)F)nn(-c3ccc(C(N)=O)c(NC4CCC(OC(=O)CN)CC4)c3)c2C1` (stereo not drawn), for which the Potency entry is “inactive”.
`COc1cc2ncnc(Nc3ccc(F)c(Cl)c3)c2cc1NC(=O)C=CCN1CCCCC1`: the Potency entry was “inactive”.
In the case of `CC1(O)CC(c2nc(-c3ccc4ccc(-c5ccccc5)nc4c3)c3c(N)nccn23)C1` (stereo not drawn), the Potency result is “inactive”.
